Experimental data published in ChEMBL document CHEMBL3988442, “University of Dundee, Small-Polar-MMV Screening Library” (2021).
For some of these results: Measured potencies and affinities stand elsewhere.

Legend:
Parameters in all cases: scale not given: direction of the effect not stated beside the values
[1] = target: Protein translocase subunit SecA (Escherichia coli (strain K12)) (UniProt P10408); test: Assay to Identify E. coli SecA ATPase Inhibitors; assay type: functional; conditions: 30 µM
[2] = target: T1, Ubiquitin-activating enzyme e1, putative (Leishmania donovani (strain BPK282A1)) (UniProt E9BSI1); test: Leishmania donovani Ubiquitin Activating Enzyme (LdE1); assay type: functional; conditions: 30 µM
T1 sequence (whole entry): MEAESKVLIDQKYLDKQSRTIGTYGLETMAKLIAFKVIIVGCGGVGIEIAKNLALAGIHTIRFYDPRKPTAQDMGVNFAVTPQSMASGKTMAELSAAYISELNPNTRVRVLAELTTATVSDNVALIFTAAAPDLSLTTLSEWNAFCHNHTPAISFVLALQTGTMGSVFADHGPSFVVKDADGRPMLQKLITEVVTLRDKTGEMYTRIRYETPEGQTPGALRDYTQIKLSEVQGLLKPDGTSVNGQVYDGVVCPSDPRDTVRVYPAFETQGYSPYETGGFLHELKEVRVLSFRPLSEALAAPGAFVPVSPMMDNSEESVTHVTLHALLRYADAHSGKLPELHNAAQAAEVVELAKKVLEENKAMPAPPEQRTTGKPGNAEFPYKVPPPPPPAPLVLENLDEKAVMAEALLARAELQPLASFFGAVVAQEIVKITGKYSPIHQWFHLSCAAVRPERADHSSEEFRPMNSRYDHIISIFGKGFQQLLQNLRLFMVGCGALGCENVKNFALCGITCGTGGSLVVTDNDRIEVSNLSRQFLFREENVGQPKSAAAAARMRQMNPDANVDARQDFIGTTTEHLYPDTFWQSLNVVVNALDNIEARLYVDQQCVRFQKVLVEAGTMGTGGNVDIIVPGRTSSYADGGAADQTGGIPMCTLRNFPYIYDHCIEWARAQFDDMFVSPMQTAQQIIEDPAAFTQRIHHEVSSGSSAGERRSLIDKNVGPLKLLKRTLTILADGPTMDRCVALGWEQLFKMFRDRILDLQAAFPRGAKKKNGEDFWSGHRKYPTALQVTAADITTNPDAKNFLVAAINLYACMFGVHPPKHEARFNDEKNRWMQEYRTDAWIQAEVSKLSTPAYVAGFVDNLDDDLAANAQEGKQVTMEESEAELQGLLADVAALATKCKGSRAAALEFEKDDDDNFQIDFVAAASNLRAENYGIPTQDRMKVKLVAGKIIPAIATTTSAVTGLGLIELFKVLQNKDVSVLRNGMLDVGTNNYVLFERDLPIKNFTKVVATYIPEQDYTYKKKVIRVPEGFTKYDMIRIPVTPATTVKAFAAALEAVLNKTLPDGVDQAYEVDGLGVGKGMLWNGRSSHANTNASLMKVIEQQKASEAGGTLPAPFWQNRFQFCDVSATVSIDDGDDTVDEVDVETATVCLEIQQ

[3] = target: AMP-activated protein kinase, AMPK (Homo sapiens) (UniProt P54646+O43741+P54619+Q9UGJ0+Q9Y478+Q13131+Q9UGI9); test: AMP-dependent Kinase enzyme assay. An in vitro enzyme assay that detects ADP turnover that is directly proportional to AMPK activity. This uses naive AMPK that is activated during the assay with MK-8722; assay type: functional; conditions: 30 µM
[4] = target: Sialic acid-binding Ig-like lectin 9 (Homo sapiens) (UniProt Q9Y336); test: Hs-Siglec9 ALPHAscreen SOP 20170721; conditions: 10 µM
Trypanosoma cruzi = test: Trypanosoma cruzi phosphomannomutase and mannose-1-phosphate guanylyltransferase assay; assay type: functional; conditions: 10 µM
[5] = target: T2, Arginase-2, mitochondrial (Homo sapiens) (UniProt P78540); test: in vitro enzyme assay to detect the production of urea directly proportional to the activity of Arginase II; assay type: functional; conditions: 33.3 µM; also: in the data most compounds retested in dose-response had high values
T2 sequence (whole entry): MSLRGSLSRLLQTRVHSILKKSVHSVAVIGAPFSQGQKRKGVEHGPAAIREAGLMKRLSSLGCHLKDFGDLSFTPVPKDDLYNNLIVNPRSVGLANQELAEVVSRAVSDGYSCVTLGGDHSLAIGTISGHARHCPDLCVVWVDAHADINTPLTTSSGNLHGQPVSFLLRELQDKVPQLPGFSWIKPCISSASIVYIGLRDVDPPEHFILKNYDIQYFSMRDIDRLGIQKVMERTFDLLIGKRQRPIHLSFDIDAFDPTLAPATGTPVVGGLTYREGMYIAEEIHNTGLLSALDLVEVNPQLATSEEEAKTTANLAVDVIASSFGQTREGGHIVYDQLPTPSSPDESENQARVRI

[6] = target: T3, Proteasome subunit beta (Trypanosoma cruzi) (UniProt O96673); test: Trypanosoma cruzi proteasome chymotrypsin-like activity (TcProtChymo) assay.; also: in the data most compounds retested in dose-response had high values; assay type: functional; conditions: 9.37 µM
T3 sequence (whole entry): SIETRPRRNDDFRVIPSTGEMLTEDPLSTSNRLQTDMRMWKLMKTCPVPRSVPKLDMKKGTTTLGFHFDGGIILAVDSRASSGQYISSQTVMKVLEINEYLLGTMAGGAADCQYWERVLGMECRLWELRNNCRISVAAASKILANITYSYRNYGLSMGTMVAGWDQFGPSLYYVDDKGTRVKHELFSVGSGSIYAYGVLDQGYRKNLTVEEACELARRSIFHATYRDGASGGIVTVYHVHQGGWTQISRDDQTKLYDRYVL

Homo sapiens = species on record: Homo sapiens; test: To identify inhibition of the IFN signalling (Jak-Stat) pathway via expression of an eGFP reporter gene under the control of an IFN-stimulated response element (ISRE) containing MxA promoter.; assay type: functional; conditions: 30 µM
[7] = target: T4, Tyrosyl-tRNA synthetase, putative (Trypanosoma cruzi (strain CL Brener)) (UniProt Q4DSP6); test: Trypanosoma cruzi tyrosyl tRNA synthetase (TcYRS) _High Tyrosine SOP; assay type: functional; conditions: 30 µM; also: in the data most compounds retested in dose-response had high values
T4 sequence (whole entry): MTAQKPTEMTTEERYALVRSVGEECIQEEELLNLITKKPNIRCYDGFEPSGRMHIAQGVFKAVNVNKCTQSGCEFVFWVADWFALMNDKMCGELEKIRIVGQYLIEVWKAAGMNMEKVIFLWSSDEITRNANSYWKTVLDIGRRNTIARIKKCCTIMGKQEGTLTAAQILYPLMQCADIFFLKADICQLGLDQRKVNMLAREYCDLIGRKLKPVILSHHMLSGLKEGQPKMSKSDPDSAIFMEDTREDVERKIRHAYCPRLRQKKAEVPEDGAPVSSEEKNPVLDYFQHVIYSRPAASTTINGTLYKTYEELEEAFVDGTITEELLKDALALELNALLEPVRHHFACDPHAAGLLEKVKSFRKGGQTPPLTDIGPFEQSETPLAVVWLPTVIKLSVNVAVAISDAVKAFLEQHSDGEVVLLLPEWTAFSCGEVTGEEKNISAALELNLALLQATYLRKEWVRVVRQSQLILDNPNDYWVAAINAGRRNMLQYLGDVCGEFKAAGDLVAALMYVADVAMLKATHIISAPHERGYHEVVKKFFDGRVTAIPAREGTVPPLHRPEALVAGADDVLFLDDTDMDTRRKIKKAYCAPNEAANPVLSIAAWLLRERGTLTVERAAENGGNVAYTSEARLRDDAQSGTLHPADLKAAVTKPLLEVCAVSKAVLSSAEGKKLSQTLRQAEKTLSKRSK

[8] = target: T4, Tyrosyl-tRNA synthetase, putative (Trypanosoma cruzi (strain CL Brener)); test: Trypanosoma cruzi tyrosyl tRNA synthetase (TcYRS) SOP; assay type: functional; conditions: 30 µM
[9] = target: Chromo domain-containing protein 1 (Saccharomyces cerevisiae (strain ATCC 204508 / S288c) (Baker's yeast)) (UniProt P32657); test: ScCHD-1 Enzyme Inhibition Assay; assay type: functional; conditions: 30 µM; also: in the data most compounds retested in dose-response had high values
Chromo domain-containing protein 1 (Saccharomyces cerevisiae (strain ATCC 204508 / S288c) (Baker's yeast)), sequence (P32657 whole entry, the tested form may be a part): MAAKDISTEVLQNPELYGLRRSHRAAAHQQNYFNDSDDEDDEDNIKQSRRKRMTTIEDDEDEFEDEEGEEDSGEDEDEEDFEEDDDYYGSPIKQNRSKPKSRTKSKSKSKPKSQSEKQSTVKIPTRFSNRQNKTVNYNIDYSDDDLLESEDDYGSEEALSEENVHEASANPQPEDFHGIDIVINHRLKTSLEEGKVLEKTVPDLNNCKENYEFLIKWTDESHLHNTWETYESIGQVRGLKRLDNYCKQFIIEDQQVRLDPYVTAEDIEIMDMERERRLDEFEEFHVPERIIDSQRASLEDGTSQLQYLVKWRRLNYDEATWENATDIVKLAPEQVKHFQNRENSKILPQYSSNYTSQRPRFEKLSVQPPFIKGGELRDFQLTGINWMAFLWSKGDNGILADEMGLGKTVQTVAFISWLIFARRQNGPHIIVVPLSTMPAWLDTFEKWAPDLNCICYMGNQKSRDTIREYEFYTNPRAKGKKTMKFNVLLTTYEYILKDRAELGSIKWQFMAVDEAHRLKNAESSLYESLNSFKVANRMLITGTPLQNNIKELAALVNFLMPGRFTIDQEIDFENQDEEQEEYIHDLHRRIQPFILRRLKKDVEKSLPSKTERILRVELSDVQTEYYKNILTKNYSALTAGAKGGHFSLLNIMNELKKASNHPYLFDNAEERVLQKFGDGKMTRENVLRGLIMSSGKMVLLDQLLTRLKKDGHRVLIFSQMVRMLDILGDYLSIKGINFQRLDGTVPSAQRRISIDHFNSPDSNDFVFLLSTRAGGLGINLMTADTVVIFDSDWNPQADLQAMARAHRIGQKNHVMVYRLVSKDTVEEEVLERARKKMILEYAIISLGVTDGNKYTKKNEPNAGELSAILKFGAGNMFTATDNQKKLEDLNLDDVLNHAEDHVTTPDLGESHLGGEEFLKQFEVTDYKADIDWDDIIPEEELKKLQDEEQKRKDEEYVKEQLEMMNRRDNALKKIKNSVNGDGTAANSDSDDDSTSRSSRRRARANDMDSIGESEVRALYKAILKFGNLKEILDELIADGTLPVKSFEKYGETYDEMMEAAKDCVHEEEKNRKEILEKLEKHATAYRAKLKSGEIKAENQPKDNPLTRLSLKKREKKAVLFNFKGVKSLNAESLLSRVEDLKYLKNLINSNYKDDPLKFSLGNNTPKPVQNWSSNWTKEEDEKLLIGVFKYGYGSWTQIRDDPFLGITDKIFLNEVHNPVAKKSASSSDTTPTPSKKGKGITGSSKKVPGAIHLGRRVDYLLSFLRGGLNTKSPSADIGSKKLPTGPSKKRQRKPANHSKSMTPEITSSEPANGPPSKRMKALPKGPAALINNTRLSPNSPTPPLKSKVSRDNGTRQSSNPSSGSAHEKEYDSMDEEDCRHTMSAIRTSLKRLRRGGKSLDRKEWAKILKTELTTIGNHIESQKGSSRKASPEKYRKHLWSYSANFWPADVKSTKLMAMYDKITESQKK

Sialic acid-binding Ig-like lectin 9 (Homo sapiens), sequence (Q9Y336 whole entry): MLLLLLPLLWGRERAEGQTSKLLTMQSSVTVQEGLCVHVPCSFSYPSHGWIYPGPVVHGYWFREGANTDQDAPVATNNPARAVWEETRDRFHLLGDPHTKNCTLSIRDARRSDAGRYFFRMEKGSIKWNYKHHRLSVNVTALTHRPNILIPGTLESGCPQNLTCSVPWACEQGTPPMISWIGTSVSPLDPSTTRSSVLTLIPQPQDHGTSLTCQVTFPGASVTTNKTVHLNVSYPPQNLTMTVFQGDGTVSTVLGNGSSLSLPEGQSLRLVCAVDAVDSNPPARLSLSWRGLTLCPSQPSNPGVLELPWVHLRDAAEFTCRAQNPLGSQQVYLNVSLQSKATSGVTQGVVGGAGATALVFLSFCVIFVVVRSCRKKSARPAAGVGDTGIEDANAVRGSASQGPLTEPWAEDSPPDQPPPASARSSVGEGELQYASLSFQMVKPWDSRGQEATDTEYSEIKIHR
Protein translocase subunit SecA (Escherichia coli (strain K12)), sequence (P10408 whole entry): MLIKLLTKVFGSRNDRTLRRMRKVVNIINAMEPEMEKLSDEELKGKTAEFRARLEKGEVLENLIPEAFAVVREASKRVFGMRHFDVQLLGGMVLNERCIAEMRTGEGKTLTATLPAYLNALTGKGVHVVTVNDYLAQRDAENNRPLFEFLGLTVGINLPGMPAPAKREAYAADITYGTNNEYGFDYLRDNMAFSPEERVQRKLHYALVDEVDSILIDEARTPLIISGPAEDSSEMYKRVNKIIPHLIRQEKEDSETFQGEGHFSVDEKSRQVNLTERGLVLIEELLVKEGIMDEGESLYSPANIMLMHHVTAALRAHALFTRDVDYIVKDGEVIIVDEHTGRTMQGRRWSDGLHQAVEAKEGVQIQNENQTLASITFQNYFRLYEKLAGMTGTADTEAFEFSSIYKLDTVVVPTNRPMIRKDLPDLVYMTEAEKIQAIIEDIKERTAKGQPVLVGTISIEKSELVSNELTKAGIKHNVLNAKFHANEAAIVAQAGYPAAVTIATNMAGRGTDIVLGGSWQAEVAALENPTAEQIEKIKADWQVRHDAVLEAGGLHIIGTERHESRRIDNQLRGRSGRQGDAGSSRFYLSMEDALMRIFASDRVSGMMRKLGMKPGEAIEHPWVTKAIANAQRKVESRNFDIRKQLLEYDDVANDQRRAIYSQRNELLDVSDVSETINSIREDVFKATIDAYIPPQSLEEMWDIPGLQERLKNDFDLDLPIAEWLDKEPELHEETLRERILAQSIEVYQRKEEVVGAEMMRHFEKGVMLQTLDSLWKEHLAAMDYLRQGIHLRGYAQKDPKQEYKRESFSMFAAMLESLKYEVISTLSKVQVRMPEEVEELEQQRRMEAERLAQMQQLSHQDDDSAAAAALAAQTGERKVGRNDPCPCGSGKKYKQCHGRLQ

Compound	Percent Effect [1]	Percent Effect [2]	Percent Effect [3]	Percent Effect [4]	Percent Effect (Trypanosoma cruzi)	Percent Effect [5]	Percent Effect [6]	Percent Effect (Homo sapiens)	Percent Effect [7]	Percent Effect [8]	Percent Effect [9]
O=C1CCC2(CCN(Cc3nccs3)CC2)N1Cc1ccccc1	-0.659%	5.33%	5.45%	1.02%	-5.91%	3.03%	10.8%	5.84%	5.32%	11.5%	-0.585%
Cc1ccc(CNC2CCN(CCc3ccncc3)CC2)cc1C	-4.25%	-5.41%	-4.58%	7.82%	5.47%	18.8%	5.5%	-6.77%	2.97%	8.54%	29.8%
COc1cccc(CN(C)Cc2ccc(C#N)cc2)c1OC	-2.85%	-5.41%	2.32%	-6%	0.586%	-1.67%	7.86%	-3.25%	4.95%	-3.66%	-5.17%
COc1ncccc1NC(=O)C1CCN(S(C)(=O)=O)CC1	-2.31%	15.6%	-6.01%	4.87%	0.749%	-0.356%	6.42%	15.1%	6.8%	21.9%	-9.19%
COc1ccc(C2=CCN(C(=O)CN(C)CC(N)=O)CC2)cc1	-1.62%	5.06%	0.216%	-0.305%	-19.4%	6.46%	9.42%	16.9%	3.45%	8.86%	-6.22%
Cn1nc(CNC(=O)C2COc3ccccc3O2)cc1C1CC1 (stereo unspecified)	-5.12%	-2.6%	21.3%	-1.75%	-3.85%	-3.23%	8.36%	1.88%	0%	-6.41%	-1.13%
Cc1nccn1-c1cc(CNC(=O)c2ccccn2)ccn1	-3.33%	16.4%	4.31%	6.49%	3.33%	-0.455%	17.6%	15.2%	2.15%	20%	-4.24%
COc1cccc(CN(C)Cc2cccc(C#N)c2)c1OC	-2.4%	10.8%	-3.58%	5.68%	5.08%	23.3%	8.88%	7.86%	1.98%	-1.22%	-6.76%
CC(OCC1CC1)C(=O)N1CCCN(c2ncccc2C#N)CC1 (stereo unspecified)	-5.69%	23.7%	-5.36%	-8.93%	-0.0934%	-8.99%	2.79%	-5.09%	6.4%	-8.64%	-5.69%
Cc1ccc(CN2CCc3ncnc(-c4ccc(F)cc4)c3CC2)o1	-0.438%	5.33%	3.65%	4.4%	-1.93%	-50.4%	12.5%	-0.337%	1.04%	12.5%	-9.77%
Cn1cnc2c1C(COCc1cccnc1)N(Cc1ccccn1)CC2 (stereo unspecified)	-3.69%	8%	-12.6%	2.61%	7.53%	-51.8%	5.47%	3.9%	4.17%	-55%	-7.17%
